Assay results reported in article PMC5540273 (PLoS ONE, 2017).
Where two headings read alike, the source gives them in different places.

Experiments:
[1] = system: PIP5K1A; conditions: concentration: 1 μM, replicates: in singlicate; n = 1
[2] = system: PIP5K1C; conditions: concentration: 1 μM, replicates: in singlicate; n = 1
[3] = system: PIP5K2B; conditions: concentration: 1 μM, replicates: in singlicate; n = 1
[4] = system: T1, PIP5K2C; conditions: concentration: 1 μM, replicates: in singlicate; n = 1
T1 construct: gene PIP4K2C

[5] = system: T2, PKAC-alpha; conditions: n = 1
T2 construct: gene PRKACA

[6] = system: T3, PKAC-beta; conditions: n = 1
T3 construct: gene PRKACB

[7] = system: PKMYT1; conditions: concentration: 1 μM, replicates: in singlicate; n = 1
[8] = system: PKN1; conditions: n = 1
[9] = system: PKN2; conditions: concentration: 1 μM, replicates: in singlicate; n = 1
[10] = system: PLK1; conditions: concentration: 1 μM, replicates: in singlicate; n = 1
[11] = concentration: 1 μM, replicates: in singlicate
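Also: KINOMEscan kinase panel screen.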

Row | SMILES | %Inh [1] [%] | %Inh [2] [%] | %Inh [3] [%] | %Inh [4] [%] | %Inh [5, 11] [%] | %Inh [6, 11] [%] | %Inh [7] [%] | %Inh [8, 11] [%] | %Inh [9] [%] | %Inh [10] [%] | %Inh ([5]; 1 µM) [%] | %Inh ([6]; 1 µM) [%] | %Inh ([8]; 1 µM) [%]
1 | Nc1ncc(-c2cccnc2)c2scc(-c3ccc4c(c3)CCN4C(=O)Cc3ccccc3)c12 [GSK683281] | 0 | 17 | 19 | 0 | 31 | 13 | 13 | 30 | 18 | 5 |  |  | 
2 | COc1cccc(NC(=O)NC2CCN(c3ccnc(Nc4cc(OC)c(OC)c(OC)c4)n3)C2)c1 (centres unmarked) [GSK1379763] | 0 | 57 | 0 | 91.1 | 0 | 0 | 64 | 0 | 0 | 15 |  |  | 
3 | O=C(Nc1cccc(-c2nn3ccccc3c2-c2ccnc(Nc3cccc(C(F)(F)F)c3)n2)c1)c1c(F)cccc1F [GSK292658] | 0 | 0 | 5 | 10 | 0 | 13 | 0 | 11 | 0 | 0 |  |  | 
4 | Cc1occc1-c1ncc(OC[C@@H](N)Cc2c[nH]c3ccccc23)cc1-c1ccc2[nH]nc(C)c2c1.O=C(O)C(F)(F)F [GSK682037] | 75 | 19 | 40 | 0 | 99.8 | 99.5 | 7 | 28 | 64 | 0 |  |  | 
5 | O=C(Nc1n[nH]c2nc(-c3ccc(O)cc3)ccc12)C1CC1 [SB-710363] | 21 | 83 | 56 | 0 | 0 | 18 | 0 | 19 | 23 | 0 |  |  | 
6 | O=C(Nc1cccc(Oc2ccc3nc(NC(=O)C4CC4)cn3n2)c1)c1ccccc1C(F)(F)F | 39 | 33 | 0 | 34 | 0 | 34 | 0 | 0 | 0 | 0 |  |  | 
7 | CN(C)S(=O)(=O)c1cc(-c2ccc3nccc(-c4cccc(S(N)(=O)=O)c4)c3c2)cnc1N [GSK1669921] | 0 | 36 | 21 | 85 | 3 | 10 | 0 | 57 | 0 | 33 |  |  | 
8 | Nc1n[nH]c2cnc(-c3ccccc3)cc12 [SB-642124] | 40 | 0 | 32 | 18 | 0 | 0 | 15 | 0 | 31 | 0 |  |  | 
9 | O=C(Nc1cccc(-c2nn3ncccc3c2-c2ccnc(Nc3ccccc3)n2)c1)c1c(F)cccc1F [GSK198271] | 0 | 0 | 11 | 27 | 5 | 2 | 7 | 8 | 0 | 3 |  |  | 
10 | COc1cc(Nc2nccc(-c3c(-c4cccc(NC(=O)c5c(F)cccc5F)c4)nn4ccccc34)n2)cc(OC)c1OC [GSK323521] | 0 | 45 | 23 | 27 | 0 | 6 | 4 | 12 | 6 | 2 |  |  | 
11 | c1ccc(-c2n[nH]cc2Nc2ccnc3ccccc23)nc1 [GW694077] | 10 | 73 | 54 | 72 | 0 | 0 | 0 | 7 | 0 | 0 |  |  | 
12 | CC(=O)N1CCN(c2ccc(Nc3nccc(-c4sc(C(C)C)nc4-c4cccc(NS(=O)(=O)c5cccc(Cl)c5)c4)n3)cn2)CC1 [GSK1660437] | 0 | 15 | 15 | 66 | 0 | 6 | 0 | 57 | 12 | 0 |  |  | 
13 | Cl.c1ccc(-c2ccc3c(Nc4ccc5[nH]ncc5c4)ccnc3c2)nc1 [GW440137] | 18 | 30 | 0 | 55 | 0 | 0 | 0 | 15 | 0 | 0 |  |  | 
14 | COc1cccc(-c2ccc3c(NC(=O)C4CC4)n[nH]c3n2)c1 [SB-710903] | 58 | 65 | 20 | 64 | 0 | 0 | 8 | 0 | 0 | 0 |  |  | 
15 | CCn1c(-c2nonc2N)nc2c(C#CC(C)(C)O)nc(OC[C@H](N)c3ccccc3)cc21 [GSK943949] | 0 | 90.8 | 0 | 0 | 98 | 97.7 | 19 | 90.8 | 19 | 0 |  |  | 
16 | COC(=O)Nc1nc2cc(Oc3ccc(NC(=O)Nc4cc(C(F)(F)F)ccc4F)cn3)ccc2[nH]1.Cl.Cl [GW681170] | 9 | 61 | 12 | 19 | 0 | 0 | 5 | 15 | 15 | 0 |  |  | 

Row | SMILES | %Inh [1] [%] | %Inh [2] [%] | %Inh [3] [%] | %Inh [4] [%] | %Inh [5, 11] [%] | %Inh [6, 11] [%] | %Inh [7] [%] | %Inh [8, 11] [%] | %Inh [9] [%] | %Inh [10] [%] | %Inh ([5]; 1 µM) [%] | %Inh ([6]; 1 µM) [%] | %Inh ([8]; 1 µM) [%]
17 | CCn1c(-c2nonc2N)nc2c(C#CC(C)(C)O)ncc(OCCCCN)c21.O=C(O)C(F)(F)F.O=C(O)C(F)(F)F [GSK507274] | 26 | 0 | 6 | 0 |  |  | 0 |  | 0 | 5 | 92.5 | 95.6 | 5
18 | COc1ccc(CNC(=O)NC2CCN(c3ccnc(Nc4ccc(F)cc4)n3)CC2)cc1 [GSK1379788] | 5 | 57 | 4 | 9 | 0 | 0 | 0 | 0 | 0 | 0 |  |  | 
19 | COc1cc(Nc2nccc(N3CCC(NC(=O)Nc4cccc(C(C)=O)c4)C3)n2)cc(OC)c1OC (centres unmarked) [GSK1379753] | 0 | 46 | 5 | 86 | 0 | 0 | 0 | 0 | 0 | 0 |  |  | 
20 | Cc1cccc(Nc2nc(N[C@H]3CCNC3)ncc2C(N)=O)c1.Cl [GSK2197149] | 47 | 76 | 65 | 0 | 19 | 0 | 0 | 3 | 14 | 0 |  |  | 
21 | COc1cc2c(cc1OCCN1CCNCC1)ncc1c3ccc(C#N)cc3[nH]c21 | 58 | 1 | 46 | 16 | 0 | 0 | 0 | 61 | 41 | 28 |  |  | 
22 | Cl.NC(=O)c1cccc(Nc2nccc(Nc3ccc(Oc4c(Cl)cccc4Cl)c(Cl)c3)n2)c1 [GW659009] | 0 | 19 | 97.4 | 64 | 0 | 0 | 0 | 59 | 0 | 0 |  |  | 
23 | CCCCc1nn2ncccc2c1-c1ccnc(Nc2ccc(N3CCN(C)CC3)cc2)n1 [GW684941] | 33 | 48 | 5 | 96.7 | 0 | 8 | 0 | 5 | 0 | 0 |  |  | 
24 | Cl.Cl.NCC(NCc1ccc(-c2ccnc3[nH]ccc23)s1)c1ccccc1 (centres unmarked) [GSK1321565] | 71 | 63 | 45 | 39 | 97.9 | 94.9 | 0 | 30 | 64 | 0 |  |  | 
25 | Cc1ccc(F)c(C(=O)Nc2cccc(-c3nn4ccccc4c3-c3ccnc(Nc4cccc(F)c4)n3)c2)c1F [GSK361061] | 0 | 6 | 15 | 0 | 13 | 29 | 17 | 0 | 17 | 19 |  |  | 
26 | Cl.Cl.NCC(C(=O)Nc1cc(Br)c(-c2ccnc3[nH]ccc23)s1)c1ccccc1 (centres unmarked) [GSK1269851] | 55 | 38 | 74 | 1 | 97.2 | 93.6 | 0 | 100 | 15 | 0 |  |  | 
27 | C[C@@H](Oc1cc(-n2cnc3cc(-c4ccnc(NCCS(C)(=O)=O)c4)ccc32)sc1C(N)=O)c1ccccc1Cl [GSK907232] | 5 | 14 | 47 | 30 | 0 | 0 | 5 | 35 | 0 | 100 |  |  | 
28 | COc1ccc(-c2coc3ccc(-c4nnc(SCc5ccc(OC)c(C(F)(F)F)c5)o4)cc23)cc1 | 0 | 0 | 4 | 0 | 15 | 3 | 17 | 24 | 3 | 0 |  |  | 
29 | COc1cc(Nc2nccc(N3CCC(NC(=O)c4cc5ccccc5s4)C3)n2)cc(OC)c1OC (centres unmarked) [GSK1379760] | 26 | 52 | 15 | 92.6 | 18 | 0 | 0 | 0 | 1 | 17 |  |  | 
30 | Fc1ccc(-c2ncn(C3CCNCC3)c2-c2ccnc(Oc3ccc(-c4ccccc4)cc3)n2)cc1 [SB-245391] | 14 | 24 | 0 | 20 | 35 | 31 | 9 | 0 | 18 | 35 |  |  | 
31 | CSc1cccc2c(-c3ccncn3)c(-c3ccc(F)cc3)nn12 [GW514786] | 0 | 47 | 8 | 8 | 14 | 36 | 6 | 0 | 0 | 7 |  |  | 
32 | CN(c1ccc(NC(=O)Nc2cc(C(F)(F)F)ccc2F)cc1)c1ccnc(Nc2ccc(S(N)(=O)=O)cc2)n1 [GW809893] | 10 | 14 | 0 | 94.6 | 18 | 18 | 1 | 0 | 8 | 3 |  |  | 
